# Source: the OligoGym collection
# How the values were obtained:
# Test in all cases: pooled miR-30 sensor sort-seq; sequence = guide strand
# Conditions in all cases: shRNA
# GPR89B = target: GPR89B
# GPS1 = target: GPS1
# GRIK2 = target: GRIK2
# GRHL3 = target: GRHL3
# GRIPAP1 = target: GRIPAP1
# GRIA1 = target: GRIA1
# GRK1 = target: GRK1
# HBB = target: HBB
# HBM = target: HBM
# HBQ1 = target: HBQ1
# HBD = target: HBD
# HDHD2 = target: HDHD2
# HHATL = target: HHATL
# HIST1H4A = target: HIST1H4A
# HIST2H3A = target: HIST2H3A
# HP1BP3 = target: HP1BP3
# HPD = target: HPD
# HOXD12 = target: HOXD12
# HOXA6 = target: HOXA6
# HOXD4 = target: HOXD4
# Further: reference of the scale not given here.
sequence,measurement,setting,value
TACCATAGACATCTCTTGCCCC,sensor-assay potency score (higher = more potent),GPR89B,0.0271
AAGAACAACTTGAAGGAGCTGC,sensor-assay potency score (higher = more potent),GPS1,0.981
TTGACCAGCACTGACTGCCTTC,sensor-assay potency score (higher = more potent),GRIK2,-0.29
TCACAGAAGATCTTGATCTGGC,sensor-assay potency score (higher = more potent),GRHL3,0.419
TTGAAGTTCTTCCACTGTCTGC,sensor-assay potency score (higher = more potent),GRIPAP1,-0.043
TTTGTGATCAGCTTCCTTCCGT,sensor-assay potency score (higher = more potent),GRIPAP1,0.395
TTTCTGTCTGCTTCGCTAGGTC,sensor-assay potency score (higher = more potent),GRIA1,-0.0532
TACTGCTCCATATTCTATCTTG,sensor-assay potency score (higher = more potent),GRIK2,-0.199
TTTGTTTAGCTAAATCATCAGC,sensor-assay potency score (higher = more potent),GRIK2,-0.527
TTTGTTGTCTGACACCTGGTGC,sensor-assay potency score (higher = more potent),GRIK2,0.0104
TTTGTTTAAGTCAATGTCCATG,sensor-assay potency score (higher = more potent),GRIA1,-1.06
TACACTGCAAGGAACTGACTGT,sensor-assay potency score (higher = more potent),GRIK2,0.034
TTCCTTGCTGAACTCGGCCATT,sensor-assay potency score (higher = more potent),GRIPAP1,-1.52
TATCGTACCACCATTTGCTTTT,sensor-assay potency score (higher = more potent),GRIA1,-0.245
TTCCATTGCTAGCTCATCCAGC,sensor-assay potency score (higher = more potent),GRIPAP1,-0.174
TTTGCTGAACTCCTTATCCAAG,sensor-assay potency score (higher = more potent),GRIPAP1,-1.41
TTCTCTAGCTTTATAATCTGGC,sensor-assay potency score (higher = more potent),GRIA1,-0.406
TCCATCACTGACAATCTCCAGA,sensor-assay potency score (higher = more potent),GRIA1,-1.21
TATAACTTCTTCCCGGACCAAA,sensor-assay potency score (higher = more potent),GRIA1,-1.38
TAGTCCTCGATGTCTTTCCAGA,sensor-assay potency score (higher = more potent),GRK1,-1.36
TAAACCTTCAAATCGCACCTGC,sensor-assay potency score (higher = more potent),GRIA1,0.232
TTTCTCATTAAACTGCACGTTT,sensor-assay potency score (higher = more potent),GRIA1,-0.314
TTAATTAGACTCATAAAGCGGG,sensor-assay potency score (higher = more potent),GRIK2,0.186
TTATCGTACCACCATTTGCTTT,sensor-assay potency score (higher = more potent),GRIA1,-1.73
TTGACTGCTGTCACCTGCCAGT,sensor-assay potency score (higher = more potent),GRIA1,-0.603
TTGTGATCAGCTTCCTTCCGTT,sensor-assay potency score (higher = more potent),GRIPAP1,-0.347
TTTATGTCGATTACACTGCAAG,sensor-assay potency score (higher = more potent),GRIK2,-0.937
TTGTCCATTGGCATCATCCTGG,sensor-assay potency score (higher = more potent),GRIK2,-0.234
TTGCTGGTTCTCTTGCTCCAGC,sensor-assay potency score (higher = more potent),GRIPAP1,-0.982
TTCTTGAAGTTGTTCCAGCAGT,sensor-assay potency score (higher = more potent),GRIPAP1,-0.658
TTGTCTTGTCCTTACTTCCGGA,sensor-assay potency score (higher = more potent),GRIA1,-0.41
TTGAGTCGAAGATTATACCTTG,sensor-assay potency score (higher = more potent),GRIK2,0.358
TTCTTTTTCAGTTTCTCGGAGA,sensor-assay potency score (higher = more potent),GRIPAP1,-0.31
TTCCTGTGCATCTGCACTCTGG,sensor-assay potency score (higher = more potent),GRIPAP1,-1.21
TATTTCTTGAAGTTGTTCCAGC,sensor-assay potency score (higher = more potent),GRIPAP1,-0.115
TTGTCGCAGGTCTCATCTCTGA,sensor-assay potency score (higher = more potent),GRK1,-1.13
AAATCTATAACTTCTTCCCGGA,sensor-assay potency score (higher = more potent),GRIA1,0.0312
TCGAACATAGGTAATAGCCAGT,sensor-assay potency score (higher = more potent),GRIK2,-0.567
TTTCTTTTTCAGTTTCTCGGAG,sensor-assay potency score (higher = more potent),GRIPAP1,-0.138
TTGTTCTCCACCTTCTCTCCAC,sensor-assay potency score (higher = more potent),GRK1,-0.0458
TAGAGCAGCATCAGTCGTCATA,sensor-assay potency score (higher = more potent),GRIK2,-0.889
TTCTTCATTACTTTTGACCAGC,sensor-assay potency score (higher = more potent),GRIK2,-0.437
ACCACCAACTTCATCCACGTTC,sensor-assay potency score (higher = more potent),HBB,-1.74
AACACTGGATTAGCAGCGGAAA,sensor-assay potency score (higher = more potent),HBM,-1.52
TGCATTTGCACGGTGAACTCGT,sensor-assay potency score (higher = more potent),HBM,0.113
TTCCAGGGCCTCTGTCGTGTAG,sensor-assay potency score (higher = more potent),HBQ1,-1.54
ATAACGTGGCTCAGGAACTTGT,sensor-assay potency score (higher = more potent),HBQ1,-1.13
AAGTAGGTCTTCGTGGCGGGGA,sensor-assay potency score (higher = more potent),HBQ1,-0.359
ATTAGCAGCGGAAAGTTGGCTG,sensor-assay potency score (higher = more potent),HBM,0.235
ATTCTTTGCCAAAGTGATGGGC,sensor-assay potency score (higher = more potent),HBB,-0.706
TAGACGCCGACGTTGCTGCCCA,sensor-assay potency score (higher = more potent),HBQ1,-0.72
TCTGATAGGCAGCCTGCACTGG,sensor-assay potency score (higher = more potent),HBB,-0.723
TTGCTGCCCAGCTTCTTCCACA,sensor-assay potency score (higher = more potent),HBQ1,-1.27
TCAGGTCCCAGACCTGCGCGAT,sensor-assay potency score (higher = more potent),HBM,-1.04
TTCACTTTGCCCCACAGGGCAT,sensor-assay potency score (higher = more potent),HBD,-0.844
AGCCACACCAGCCACCACCTTC,sensor-assay potency score (higher = more potent),HBD,-1.62
TTGCACGGTGAACTCGTCCTGC,sensor-assay potency score (higher = more potent),HBM,0.462
TTTGCACGGTGAACTCGTCCTG,sensor-assay potency score (higher = more potent),HBM,0.188
TAGGTCGTCCAGGCGCTCCACG,sensor-assay potency score (higher = more potent),HBQ1,-1.23
AACAGCATCAGGAGTGGACAGA,sensor-assay potency score (higher = more potent),HBB,-1.35
TCCACGTGCTGCACCGCCGCGC,sensor-assay potency score (higher = more potent),HBM,-1.37
TGGGAGAAGTAGGTCTTCGTGG,sensor-assay potency score (higher = more potent),HBQ1,-0.972
TTACCAGCAGGCAGTGGCCCAG,sensor-assay potency score (higher = more potent),HBQ1,-1.7
TGCACGGTGAACTCGTCCTGCA,sensor-assay potency score (higher = more potent),HBM,-1.03
TTTGCCAAAGTGATGGGCCAGC,sensor-assay potency score (higher = more potent),HBB,-0.758
AATTCCTTGCCAAAGTTGCGGG,sensor-assay potency score (higher = more potent),HBD,-0.612
TGAACTCGTCCTGCAGGTGGGA,sensor-assay potency score (higher = more potent),HBM,-0.648
TTGTCCACGTGCTGCACCGCCG,sensor-assay potency score (higher = more potent),HBM,-1.46
TTTAGTAGTTGGACTTAGGGAA,sensor-assay potency score (higher = more potent),HBB,0.165
AACTTCATCCACGTTCACCTTG,sensor-assay potency score (higher = more potent),HBB,-0.552
ACCACCAACTGCATCCACGTTC,sensor-assay potency score (higher = more potent),HBD,-1.79
TTGGTGCTGGGGTACACCGTGA,sensor-assay potency score (higher = more potent),HBM,-1.01
ACTAAAGGCACCTAGCACCTTC,sensor-assay potency score (higher = more potent),HBD,-0.765
TAGACCACCAGTAATCTGCCCA,sensor-assay potency score (higher = more potent),HBD,-0.29
ACACACACCAGCACATTGCCCA,sensor-assay potency score (higher = more potent),HBD,-0.428
AACAGCATCAGGAGAGGACAGA,sensor-assay potency score (higher = more potent),HBD,-1.5
TGCGGGAAGTAGACCTTGGTGC,sensor-assay potency score (higher = more potent),HBM,-0.583
TCAGCTGAGAAAAAGTGCCCTT,sensor-assay potency score (higher = more potent),HBD,-0.0837
TGGGCTCTGACTTGTGAGGAGC,sensor-assay potency score (higher = more potent),HBQ1,-1.65
ATTCCTTGCCAAAGTTGCGGGC,sensor-assay potency score (higher = more potent),HBD,-0.495
TGTCGTGTAGACGCCGACGTTG,sensor-assay potency score (higher = more potent),HBQ1,-0.887
AAGTCTCCGGGGTAGTGCCGGG,sensor-assay potency score (higher = more potent),HBQ1,-1.01
AGAAGTAGGTCTTCGTGGCGGG,sensor-assay potency score (higher = more potent),HBQ1,-0.804
TCAACTAGCAGCATGGGTCTGA,sensor-assay potency score (higher = more potent),HDHD2,0.908
TTGCTATCAGAGGTGCTCCATC,sensor-assay potency score (higher = more potent),HDHD2,-0.808
TAGAAGTTGTACTTGAGCAGGT,sensor-assay potency score (higher = more potent),HHATL,0.918
TCAGCCACATCCATCTTCCGGC,sensor-assay potency score (higher = more potent),HHATL,-0.0987
AACACCTTGAGCACCCCGCGAG,sensor-assay potency score (higher = more potent),HIST1H4A,-0.99
ATGTTGTCACGCAACACCTTGC,sensor-assay potency score (higher = more potent),HIST1H4A,-1.02
TCTCGCGTACCAGCCGCTGGAA,sensor-assay potency score (higher = more potent),HIST2H3A,-1.89
TCCGTCTTAAAGTCCTGCGCGA,sensor-assay potency score (higher = more potent),HIST2H3A,-1.2
TATCTTCTACCTTCTCACCTAA,sensor-assay potency score (higher = more potent),HP1BP3,-0.313
TGCTGCAGTAGAATGACGCGGC,sensor-assay potency score (higher = more potent),HPD,-0.159
TTGGTGTCGTCCTTGAAGCCAG,sensor-assay potency score (higher = more potent),HOXD12,-0.854
TGTTGGTAGAAACAAGGTGAGG,sensor-assay potency score (higher = more potent),HOXA6,-1.56
TTGATTTCTGAACCACAACAAA,sensor-assay potency score (higher = more potent),HP1BP3,-1.61
TACTGAGACACATATTTCCTGA,sensor-assay potency score (higher = more potent),HP1BP3,-0.347
TTATGATCTTTTTTCCACTTCA,sensor-assay potency score (higher = more potent),HOXD4,-0.3
TAGACTGATCTTTCTCATCCTT,sensor-assay potency score (higher = more potent),HP1BP3,0.288
TAAGATTGCATCCATCTTGGGA,sensor-assay potency score (higher = more potent),HP1BP3,-0.272
AAACTTGTCTTGCTCTACCCAG,sensor-assay potency score (higher = more potent),HPD,-0.591
TTTTTCCAGTTCTAGGACTTGC,sensor-assay potency score (higher = more potent),HOXD4,-0.495
TTGCTGGTCGCTGAGGTTCAGC,sensor-assay potency score (higher = more potent),HOXD12,-1.6
TAAAATGAAATTCTTTTTCCAG,sensor-assay potency score (higher = more potent),HOXD4,-0.413
TTGGGGTCCACATACTTGGAGT,sensor-assay potency score (higher = more potent),HOXD4,-0.994
TAGTGTTGGGCAGCTTATGATC,sensor-assay potency score (higher = more potent),HOXD4,-1.61
TAGGACTTGCTGCCGGGTGTAG,sensor-assay potency score (higher = more potent),HOXD4,-1.46
TTGACTTGCTGGTCGCTGAGGT,sensor-assay potency score (higher = more potent),HOXD12,0.586
TTCGGAAACAGAACTCCTGGGC,sensor-assay potency score (higher = more potent),HP1BP3,0.0322
TTCTTCTGCAACCTTCTCTTAG,sensor-assay potency score (higher = more potent),HP1BP3,-0.784
TGTGATGATGTCTTCGGTCTTG,sensor-assay potency score (higher = more potent),HPD,0.215
TTGGACTGTTGGTAGAAACAAG,sensor-assay potency score (higher = more potent),HOXA6,-1.21
TATTGGACAATTCCTTGCGTTT,sensor-assay potency score (higher = more potent),HOXD12,-1.31
TTCTTTTTCCAGTTCTAGGACT,sensor-assay potency score (higher = more potent),HOXD4,-0.804
TGCACCTTCTTCATCCAGGGGT,sensor-assay potency score (higher = more potent),HOXD4,-0.0453
ATGACTTCCAGGAAGAGCGTGG,sensor-assay potency score (higher = more potent),HPD,-0.0981
TAGGGTTTCCGCTTCTTGCGGG,sensor-assay potency score (higher = more potent),HOXD12,-0.0363
ATGATCTTTTTTCCACTTCATC,sensor-assay potency score (higher = more potent),HOXD4,-1.7
TTCTGAACCACAACAAAACTTC,sensor-assay potency score (higher = more potent),HP1BP3,-0.196
TCTTCGGAAACAGAACTCCTGG,sensor-assay potency score (higher = more potent),HP1BP3,-0.507
